Sampled rows, rich in hits. Any-hit rate of the full collection: about 2.1%.
PLCg1 inh: PLC-gamma1 enzyme inhibitors, primary screen, biochemical, fluorescence, purified enzyme; 1-phosphatidylinositol 4,5-bisphosphate phosphodiesterase gamma-1 (Homo sapiens), P19174; fluorogenic substrate; inhibition, % at 12.2 µM; 370,000 compounds, 0.84% hits; in the data active = inhibition above about 9.5%
Rce1 inh: yeast Rce1p protease inhibitors, primary screen, biochemical, fluorescence, cell-free homogeneous; CAAX prenyl protease 2 (Saccharomyces cerevisiae (strain ATCC 204508 / S288c)), Q03530; yeast membranes, quenched prenylated peptide cleavage fluorescence; calls only; 290,000 compounds, 0.27% hits; AID 2563, 2010;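 active = fall in fluorescence gain of 50% or more versus controls, with final raw signal at or below 3038400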;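 note: plate controls were neutral control wells for no effect and wells lacking membranes for full effect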
ADAM10 inh: human ADAM10 inhibitors, primary screen, biochemical, QFRET, HTS | inhibition, % at 7 µM | 370,000 compounds, 0.62% hits | recombinant ADAM10, EDANS/DABCYL FRET peptide cleavage, 3 h | Disintegrin and metalloproteinase domain-containing protein 10 (Homo sapiens), O14672;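 active = inhibition above a per-campaign cutoff equal to the mean of compounds falling between control-based bounds plus 3 SD, cut at about 20% in these data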;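 note: 0% = DMSO wells while the 100% control is not disclosed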
Target sequence (O14672 214-748 limits assumed): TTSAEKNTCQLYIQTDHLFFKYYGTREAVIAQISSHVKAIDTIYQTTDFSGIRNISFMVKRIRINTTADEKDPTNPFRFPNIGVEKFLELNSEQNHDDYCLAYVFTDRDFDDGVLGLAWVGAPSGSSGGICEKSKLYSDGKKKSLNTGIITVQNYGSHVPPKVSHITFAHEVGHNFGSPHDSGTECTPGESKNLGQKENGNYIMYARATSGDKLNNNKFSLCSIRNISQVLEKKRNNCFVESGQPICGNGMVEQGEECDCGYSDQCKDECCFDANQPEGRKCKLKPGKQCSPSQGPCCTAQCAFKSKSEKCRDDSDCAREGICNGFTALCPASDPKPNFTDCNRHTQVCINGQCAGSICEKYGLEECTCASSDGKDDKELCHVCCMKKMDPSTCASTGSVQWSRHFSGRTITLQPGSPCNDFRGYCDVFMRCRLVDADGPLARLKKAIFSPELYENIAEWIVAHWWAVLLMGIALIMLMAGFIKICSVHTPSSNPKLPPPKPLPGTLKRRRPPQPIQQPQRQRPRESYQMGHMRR
ADAM17 inh: ADAM17 inhibitors, primary screen, biochemical, QFRET; AID 720648, 2013; inhibition, % at 6.95 µM; recombinant ADAM17, EDANS/DABCYL FRET peptide cleavage; 370,000 compounds, 0.83% hits;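 active = inhibition above the mean of compounds lying between control limits plus 3 SD, set per campaign, cut at about 8.5% in these data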;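 note: 0% = DMSO-only wells as the low control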
PLCb3 inh: human PLC-beta3 inhibitors, primary screen, biochemical, fluorescence; 1-phosphatidylinositol 4,5-bisphosphate phosphodiesterase beta-3 (Homo sapiens), Q01970; Purified PLC-beta3, fluorogenic substrate; inhibition, % at 12.2 µM; 370,000 compounds, 0.18% hits; AID 720704, 2013;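 note: 0% = median of compound wells on plate and 100% = full blocker control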
PLCgamma1 ctr: PLC-gamma1 enzyme inhibitors, counter-screen for PLC-beta3 inhibitor project, biochemical, fluorescence; shares compounds with PLCg1 inh; purified PLC-gamma1, fluorogenic substrate; inhibition, % at 12.3 µM; 3,300 compounds, 3.1% hits; in the data active = inhibition above about 9.5%
PLCb3 confirm: PLC-beta3 inhibitor confirmation, biochemical, fluorescence, purified enzyme; shares compounds with PLCg1 inh; 3,300 compounds, 1% hits; fluorogenic substrate fluorescence; AID 743261, 2014; inhibition, % at 12.3 µM
Active calls of the source: *; i = inactive; . = no result shown. Cut-off read from the data, not from the text of the source, unless noted: active = inhibition above about 11%; inactive = the rest.

SMILES	PLCg1 inh	Rce1 inh	ADAM10 inh	ADAM17 inh	PLCb3 inh	PLCgamma1 ctr	PLCb3 confirm
Cc1ccc(Nc2n[nH]c(C)c2[N+](=O)[O-])c(C)c1	9.6*	i	7.8	3.7	2.5	-2.7	-0.5
CC(=O)Nc1c(C)nn(-c2ccc(C)c(C)c2)c1C	9.6*	i	4.5	2.2	2.1	-4.5	-2.3
O=C(CSc1n[nH]c(-c2ccccc2)n1)Nc1ccccc1O	9.9*	i	-1.8	1.9	-7.1	-5.8	-2.7
COc1cc(S(=O)(=O)Nc2ccc(C)cc2)ccc1NC(=O)c1ccncc1	12.2*	i	13.4	5.3	7.1	-3.9	1.1
O=C(Cc1ccc(F)cc1)NCCS(=O)(=O)N1CCN(c2cccc(Cl)c2)CC1	-1.2	i	1.6	4.3	-5.3	.	.
O=C1NC(=S)S/C1=C\c1cc(Cl)ccc1Cl	10.8*	.	10.9	4.5	2.8	-4.2	-5.8
COc1cc(/C=N\NC(=O)c2cccc(Cl)c2)ccc1Oc1ccc([N+](=O)[O-])cn1	1.3	i	13.1	5.0	-5.5	.	.
CCCNC(=O)C(Cc1ccc(OC)cc1)NC(=O)c1ccc(Cl)cc1 (stereo unspecified)	13.1*	.	6.2	5.2	8.1	-5.9	0.3
O=C(NC1CCCC1)C1c2ccccc2OCC(=O)N1C1CC1 (stereo unspecified)	-3.1	.	-9.9	-5.4	-2.0	.	.
COC(=O)[C@]12C[C@H](CC(=O)N3CCCCC3)C(=O)N(Cc3ccccc3)C1=C[C@H](C(C)(C)C)O[C@@H]2C	1.5	.	-1.6	-4.5	1.6	.	.
CCOC(=O)c1c(C)oc2ccc(OCC(N)=O)cc12	14.9*	i	3.5	3.4	11.2*	-3.5	-2.8
CS(=O)(=O)N1CCN(CC2CC3C=CC2C3)CC1 (stereo unspecified)	10.0*	i	0.1	-1.1	-0.8	-2.7	-1.3
CCOC(=O)c1nncc(-c2ccccc2)n1	3.9	.	-2.0	4.2	11.2*	-5.6	-1.6
O=C(Nc1ccc2c(c1)CCC2)c1cc(=O)[nH]c2ccccc12	-2.8	i	-3.0	-2.9	-11.2	.	.
CN1CCN(S(=O)(=O)c2cccc(C(=O)Oc3ccc(Br)cc3F)c2)CC1	10.6*	i	4.6	3.2	-0.2	-3.5	-0.9
CCCCNC(=S)NNC(=O)c1csc(CC)c1	-1.5	i	-0.7	-0.1	13.8*	-6.7	12.6*
CCCCCCCC(=O)Nc1ccc(S(=O)(=O)Nc2nccs2)cc1	26.5*	i	1.0	2.5	0.2	-5.4	-5.1
O=C(CN1C(=O)NC(c2ccccc2)(c2ccccc2)C1=O)N1CCCCC1	-1.4	.	-4.3	-0.6	-0.2	.	.
CCOC(=O)C1(CCc2ccccc2)CCN(C(=O)C(C)n2cncn2)CC1 (stereo unspecified)	6.1	i	6.8	1.6	3.5	.	.
CN(C)CCN1C(=O)C(=O)/C(=C(/O)c2ccc(S(=O)(=O)N3CCOCC3)cc2)C1c1ccc(Br)cc1 (stereo unspecified)	11.5*	i	4.3	6.7	-3.7	0.0	1.9
Cc1nnc(N/N=C/c2ccc([N+](=O)[O-])cc2)n1N	19.7*	i	4.1	-3.6	9.2	7.6	7.7
O=C(COC(=O)c1ccccc1SCC(=O)NC1CCS(=O)(=O)C1)NC1CCS(=O)(=O)C1 (stereo unspecified)	-0.1	i	-39.5	-10.8	-5.7	.	.
O=C(CN(C(=O)c1csnn1)c1ccc2c(c1)OCCO2)NCc1ccccc1	-1.0	i	-3.7	-3.0	-4.3	.	.
CC(C)(C)c1ccc(-c2cc(N)n[nH]2)cc1	0.3	i	-9.9	-5.0	-1.4	.	.
Cc1ccc(/C=N/NC(=O)C[n+]2ccccc2)s1	1.2	i	2.9	1.3	0.3	.	.
SMILES	PLCg1 inh	Rce1 inh	ADAM10 inh	ADAM17 inh	PLCb3 inh	PLCgamma1 ctr	PLCb3 confirm
OC(c1ccc(F)cc1)c1nc(-c2cccc(C(F)(F)F)c2)cs1 (stereo unspecified)	0.2	.	9.5	6.7	-3.7	.	.
CCCCNC(=O)C[C@H]1C[C@@]2(C(=O)OC)C(=C[C@H](C(C)(C)C)O[C@@H]2C)N(CCc2ccc(OC)c(OC)c2)C1=O	0.3	.	8.8	4.2	2.6	.	.
O=C(NCc1ccccc1)C1=C[C@@H](c2ccccc2)C[C@@H](OCc2ccc(CO)cc2)O1	-4.1	i	-3.3	-4.1	-6.2	.	.
O=C(C1CCC(CNS(=O)(=O)c2cccs2)CC1)N1CCCCC1 (stereo unspecified)	5.8	i	5.8	5.4	15.7*	-4.4	-1.9
O=C(C1=C[C@H](c2csc3ccccc23)C[C@H](OCc2ccc(CO)cc2)O1)N1CCN(Cc2ccccc2)CC1	-5.3	i	6.4	6.1	-17.6	.	.
CCOc1ccc(NC(=O)C2CCN(S(=O)(=O)c3cccnc3)CC2)cc1	12.3*	i	9.3	4.1	7.2	-1.6	-1.9
COc1ccc(C(=O)N2CCC(O)(c3ccc(F)cc3)CC2)cc1OC	10.2*	i	8.2	0.6	4.1	-4.9	-2.5
CC1=C(C(=O)N(C(C)C)C(C)C)CC(CC(=O)NCc2cccc3ccccc23)C(=O)N1CCC1=CCCCC1 (stereo unspecified)	-0.5	.	5.0	6.3	2.1	.	.
O=C(NCc1ccc2c(c1)OCO2)Nc1ccc(Cl)cc1	-3.2	i	2.1	-2.4	-5.5	.	.
Cc1ccc2nsnc2c1S(=O)(=O)N1CCN(CCc2ccccc2)CC1	14.0*	i	2.4	1.7	5.9	-1.3	-1.4
O=C(CCC(=O)c1cccs1)OCc1nc2ccccc2s1	-1.9	i	-13.8	-4.2	-4.9	.	.
COc1ccc(/C=C/c2c(-c3ccc(OC)cc3)sc3ccc(N4CCOCC4)cc23)cc1	.	i	.	.	.	.	.
O=C1OCCN1C(=O)[C@H]1[C@H](c2ccccc2)C(c2ccc(F)cc2)=NN1c1ccc(Br)cc1	-29.8	.	-65.1	-23.0	-48.5	.	.
CC(C)(C)OC(=O)N1CCc2onc(-c3ccc(Cl)cc3)c2C1=O	0.8	.	-12.4	-0.5	-1.5	.	.
CCCC(=O)Nc1ccc(C)c(O)c1	1.5	i	10.8	1.9	5.3	.	.
